NADH enzymes = inhibition of NAD/NADH coupling enzymes, library profiling. IC50, µM (top dose mostly 10 µM), for the others: at the top dose inhibition. 65,000 compounds, 0.02% hits. coupled PK/LDH NADH assays, four targets. AID 774;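 active means single-dose screening hits from any of four coupled enzyme assays that gave an IC50 when retested across doses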;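 further: the DPM-DC format reads NADH fluorescence rather than 340 nm absorbance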
Spn MK inh = blocks S. pneumoniae mevalonate kinase; 65,000 compounds, 0.48% hits; AID 555; purified MK, PK/LDH-coupled NADH absorbance 340 nm; inhibition, % at 10 µM;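 active means ranked among the strongest by inhibition in the single 10 µM screen, a fixed top-ranked set picked for dose follow-up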
Spn DPM-DC inh = S. pneumoniae DPM-DC inhibition; purified DPM-DC, PK/LDH coupled NADH fluorescence; calls only at 10 µM; 65,000 compounds, 0.49% hits; AID 556;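 active means the 320 compounds with the highest percent inhibition in the single-dose primary screen, excluding strongly autofluorescent ones, cut at about 32% in these data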;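 further: kinetic rate of NADH fluorescence loss reporting ADP formed by the decarboxylase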
A340 absorber = compound absorbs light at 340 nm | compound absorbance at 340 nm, fold over control | fold change at 10 µM | 65,000 tested, under 10 active | AID 708;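 active means at 10 µM dose, initial 340 nm absorbance at least 2 fold that of control wells; inactive means change under 2 fold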;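 further: initial absorbance extrapolated from kinetic A340 decline of NADH oxidation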
Fluor 339 460 = intrinsic fluorescence of library compounds, ex339/em460 – biochemical, MLSMR library, data from DPM-DC assay, artefact control, profiling panel; compound autofluorescence, ex339/em460 nm, NADH buffer; active compounds read high; 1 = no-compound wells, NADH background; fluorescence fold increase at 10 µM; 65,000 compounds, 5.5% hits;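 active means at 10 µM, mean starting fluorescence two-fold or more over control wells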;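 further: signal is the first read of a kinetic run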
PMK inhibit = blocks S. pneumoniae phosphomevalonate kinase | purified PMK, PK/LDH-coupled NADH absorbance 340 nm | inhibition, % at 10 µM | 65,000 compounds, 0.49% hits | AID 539;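 active means top-ranked compounds by inhibition in the single 10 µM screen, taking a fixed number of the strongest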;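 further: 0% = full reaction with DMSO carrier and 100% = background rate without enzyme reaction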
* = called active by the depositor; i = inactive; nt = no result shown; + = active, no number. In the library only some 6.8% were active in any assay of this set; here they are far more common.

SMILES	NADH enzymes	Spn MK inh	Spn DPM-DC inh	A340 absorber	Fluor 339 460	PMK inhibit
COc1ccc(CCn2c(N)c(C(=O)NCc3ccco3)c3nc4ccccc4nc32)cc1OC	7%	10	nt	1	3.6*	3
c1ccc2c(c1)Cc1cc(CN3CCOCC3)ccc1-2	3%	9	i	0.99	1	12
C=CCOC(=O)Nc1c(C(=O)OC)[nH]c2ccccc12	0%	1	i	1.1	1.4	0
Cc1cc(C)c2c(N)c(S(=O)(=O)c3ccccc3)sc2n1	3%	1	i	1.1	1.4	0
c1csc(-c2nnc(-c3ccc(N4CCOCC4)cc3)o2)c1	14%	9	nt	1.2	3.7*	19
COC(=O)C1=CNC=C(C(=O)OC)C1c1ccc(C(=O)OC)cc1	9%	4	nt	1.1	2.1*	14
CCN(CCO)c1ccc(-n2c(N)c(C(=O)OC)c3nc4ccccc4nc32)cc1	6%	0	i	1.1	1.1	19
CCCN(CCO)Cc1cccc(Cl)c1	14%	41*	i	1.1	1.1	0
CN(C)c1ccc(-c2nn3c(-c4ccc(Cl)cc4)nnc3s2)cc1	1%	2	i	1	1.3	0
CCOC(=O)c1c(NC(=O)c2ccco2)sc(C(=O)N2CCCC2)c1C	1%	3	i	1.1	1.2	0
c1cc2c3c(cccc3c1)NC1(CCCCCC1)N2	9%	11	nt	1.1	3.8*	7
CNC(=O)NC(=O)CSc1ccc(NC(C)=O)cc1	4%	0	i	1	1.1	13
CC(NC(=O)Nc1ccccc1O)(C(F)(F)F)C(F)(F)F	3%	5	i	1	2.6*	3
CCOC(=O)c1cnc2c(C(=O)OC)cccc2c1NCc1ccco1	6%	6	nt	1.1	3.4*	5
CSc1nnc(-c2ccccc2)o1	3%	7	i	1	1.1	2
O=C(Nc1ccc(N2CCOCC2)cc1)c1ccc2nc(-c3ccco3)c(-c3ccco3)nc2c1	6%	10	i	1.1	1	5
CCOC(=O)c1cnc(SCC(=O)Nc2sc(C)c(C)c2C#N)nc1N	9%	8	i	0.99	1	20
CCN1CCc2c(C#N)c(N3CCCCC3)nc(N3CCOCC3)c2C1	6%	11	nt	1.1	2.3*	1
O=C(NCc1ccco1)c1cnc2n(c1=O)CCS2	3%	1	i	1	1	3
Cc1ccc(CNc2ccc(N3CCOCC3)c(C(=O)O)c2)s1	4%	3	i	1	2.4*	0
COc1cc(OC)cc(-c2cc3nc4c(c(N5CCN(c6ncccn6)CC5)n3n2)CCCC4)c1	6%	8	i	1	3.8*	11
Cn1c(-c2ccc(Br)o2)nc2ccccc21	7%	11	i	1.1	1.2	11
O=C(NC1CC1)c1cc2c(s1)-c1ccccc1OC2	4%	6	nt	1.1	2.1*	1
CC(=NCc1ccco1)c1c(C)[nH]n(-c2nc3ccccc3s2)c1=O	16%	0	+	1.1	1.2	12
CCC1SC2=NC(C)=C(C(=O)OCCOC)C(c3ccc(C(=O)OC)cc3)N2C1=O (stereo not given)	3%	0	i	1.1	1	10
SMILES	NADH enzymes	Spn MK inh	Spn DPM-DC inh	A340 absorber	Fluor 339 460	PMK inhibit
O=C(CSCc1ccccc1)N1CCN(c2ccc(F)cc2)CC1	2%	6	i	1	1.1	0
CCN1CCCC1CNc1ncnc2c1[nH]c1ccc(Cl)cc12 (stereo not given)	10%	10	i	1.1	1.8	12
Cn1nc(-c2ccc(Cl)cc2)c2cc(C(=O)N3CCN(C(=O)c4ccco4)CC3)sc21	2%	0	i	1.1	1.6	7
COCc1cc(C)nc2sc(C(=O)N3CCN(c4ccccc4)CC3)c(N)c12	7%	6	i	1.1	1.2	6
CCC(=O)N/C(=N/c1nc(C)cc(C)n1)Nc1cccc(OC)c1	6%	6	i	1	1.1	11
O=C1CCCc2c1[nH]c1ccc(CN3CCCCC3)cc21	3%	6	nt	1.1	2.1*	0

High-throughput results deposited in PubChem by SRMLSC.
